# From publication PMC7862700, “An all-to-all approach to the identification of sequence-specific readers for epigenetic DNA modifications on cytosine”
# How the values were obtained:
# Assay in all cases: DAPPL (digital affinity profiling via proximity ligation, sequencing); 10 mM Tris-HCl pH 7.5, 50 mM NaCl, 1 mM DTT, 4% glycerol, room temperature, 30 min; GST-TFs on glutathione beads, 16-mer random dsDNA library, 0.1% formaldehyde crosslink after washing; high values mean tight binding
# FLI1 = molecular target: T1, FLI1 (Homo sapiens, UniProt Q01543 1-452); settings: protein: recombinant; tags: N-terminal GST; dsDNA, one strand shown
# T1 sequence: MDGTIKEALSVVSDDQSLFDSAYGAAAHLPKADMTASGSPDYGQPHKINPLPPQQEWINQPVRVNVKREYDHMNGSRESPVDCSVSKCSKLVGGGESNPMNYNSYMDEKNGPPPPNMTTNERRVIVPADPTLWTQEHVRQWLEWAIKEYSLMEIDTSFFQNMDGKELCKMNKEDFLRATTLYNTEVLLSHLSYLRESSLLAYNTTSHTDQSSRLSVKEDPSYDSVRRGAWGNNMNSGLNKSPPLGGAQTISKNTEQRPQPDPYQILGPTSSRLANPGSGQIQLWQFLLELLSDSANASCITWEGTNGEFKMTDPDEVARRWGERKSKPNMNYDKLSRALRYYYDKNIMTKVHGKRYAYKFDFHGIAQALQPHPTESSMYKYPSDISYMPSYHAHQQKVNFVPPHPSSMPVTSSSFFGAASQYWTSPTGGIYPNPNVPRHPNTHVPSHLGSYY
# Outline: (§1)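 GST fusions of human transcription factors were expressed in yeast and captured with glutathione beads. Once given DNA barcodes and pooled alongside a tag-only sample, they were incubated for 30 min at room temperature with 200 nmole of a random double-stranded 16-mer DNA library in Tris/NaCl/DTT/glycerol buffer, then washed, crosslinked (0.1% formaldehyde), proximity-ligated, PCR-amplified and sequenced on an Illumina NextSeq500. The binding signal of each hexamer is its read frequency for a factor divided by its frequency for the tag-only sample.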
# ELK1 = molecular target: T2, ELK1 (Homo sapiens, UniProt P19419 1-428); settings: protein: recombinant; tags: N-terminal GST; dsDNA, one strand shown
# T2 sequence: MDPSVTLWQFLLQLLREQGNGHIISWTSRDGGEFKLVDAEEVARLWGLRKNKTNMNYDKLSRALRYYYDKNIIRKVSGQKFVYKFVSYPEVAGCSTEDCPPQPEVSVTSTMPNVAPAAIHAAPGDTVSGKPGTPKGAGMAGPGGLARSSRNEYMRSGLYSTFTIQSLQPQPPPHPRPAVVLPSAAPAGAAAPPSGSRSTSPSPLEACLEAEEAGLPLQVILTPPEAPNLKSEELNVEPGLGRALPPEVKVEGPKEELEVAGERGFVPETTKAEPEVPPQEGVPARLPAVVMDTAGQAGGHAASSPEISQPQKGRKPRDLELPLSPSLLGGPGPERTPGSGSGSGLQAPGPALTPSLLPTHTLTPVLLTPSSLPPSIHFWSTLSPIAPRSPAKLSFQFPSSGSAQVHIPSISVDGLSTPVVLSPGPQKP
# Outline: as §1
# GABPA = molecular target: T3, GABPA (Homo sapiens, UniProt Q06546 1-454); settings: protein: recombinant; tags: N-terminal GST; dsDNA, one strand shown
# T3 sequence: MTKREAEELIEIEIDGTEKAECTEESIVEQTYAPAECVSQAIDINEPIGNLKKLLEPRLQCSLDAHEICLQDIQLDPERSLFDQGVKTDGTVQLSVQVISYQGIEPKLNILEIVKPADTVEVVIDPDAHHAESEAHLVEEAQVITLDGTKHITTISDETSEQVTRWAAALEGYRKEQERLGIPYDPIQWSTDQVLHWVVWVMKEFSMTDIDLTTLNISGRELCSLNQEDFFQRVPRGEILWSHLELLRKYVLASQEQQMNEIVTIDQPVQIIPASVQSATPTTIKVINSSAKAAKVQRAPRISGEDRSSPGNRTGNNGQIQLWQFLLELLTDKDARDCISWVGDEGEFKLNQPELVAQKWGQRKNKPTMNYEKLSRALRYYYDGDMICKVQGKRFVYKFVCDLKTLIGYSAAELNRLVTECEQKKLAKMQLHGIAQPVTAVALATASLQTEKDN
# Outline: as §1
# ERG = molecular target: T4, ERG (Homo sapiens, UniProt P11308 1-479); settings: protein: recombinant; tags: N-terminal GST; dsDNA, one strand shown
# T4 sequence: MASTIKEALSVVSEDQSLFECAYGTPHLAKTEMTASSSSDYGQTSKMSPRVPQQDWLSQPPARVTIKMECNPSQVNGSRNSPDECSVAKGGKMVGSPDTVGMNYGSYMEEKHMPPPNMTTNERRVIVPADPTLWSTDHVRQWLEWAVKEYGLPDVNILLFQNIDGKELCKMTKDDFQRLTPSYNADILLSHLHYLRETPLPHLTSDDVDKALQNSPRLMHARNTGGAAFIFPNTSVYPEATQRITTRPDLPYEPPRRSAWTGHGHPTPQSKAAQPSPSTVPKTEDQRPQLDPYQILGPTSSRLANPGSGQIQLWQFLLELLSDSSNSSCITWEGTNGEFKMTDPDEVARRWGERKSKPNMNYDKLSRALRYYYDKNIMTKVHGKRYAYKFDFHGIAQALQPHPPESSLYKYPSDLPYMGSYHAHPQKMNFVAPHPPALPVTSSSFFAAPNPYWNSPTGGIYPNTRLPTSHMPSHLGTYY
# Outline: as §1
# ELF1 = ELF1 (Homo sapiens, UniProt P32519 1-619); settings: protein: recombinant; tags: N-terminal GST; dsDNA, one strand shown
# ELF1, sequence (P32519 whole entry): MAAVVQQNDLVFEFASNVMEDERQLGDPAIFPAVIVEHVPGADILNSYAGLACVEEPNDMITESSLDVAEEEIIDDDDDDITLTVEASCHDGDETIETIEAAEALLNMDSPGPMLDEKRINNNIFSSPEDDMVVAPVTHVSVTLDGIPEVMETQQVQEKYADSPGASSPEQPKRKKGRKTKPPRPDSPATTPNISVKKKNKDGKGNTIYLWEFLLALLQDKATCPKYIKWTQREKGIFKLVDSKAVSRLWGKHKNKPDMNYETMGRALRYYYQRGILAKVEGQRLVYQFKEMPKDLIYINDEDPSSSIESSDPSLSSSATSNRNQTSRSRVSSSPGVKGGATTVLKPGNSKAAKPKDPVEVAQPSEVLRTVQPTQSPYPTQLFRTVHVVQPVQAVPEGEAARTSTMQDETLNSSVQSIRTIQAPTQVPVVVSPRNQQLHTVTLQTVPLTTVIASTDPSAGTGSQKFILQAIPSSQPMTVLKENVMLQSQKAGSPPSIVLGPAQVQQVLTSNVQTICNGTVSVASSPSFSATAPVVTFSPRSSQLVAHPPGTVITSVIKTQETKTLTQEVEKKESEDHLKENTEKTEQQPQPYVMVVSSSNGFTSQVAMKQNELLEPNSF
# Outline: as §1
# EHF = molecular target: T5, EHF (Homo sapiens, UniProt Q9NZC4 1-300); settings: protein: recombinant; tags: N-terminal GST; dsDNA, one strand shown
# T5 sequence: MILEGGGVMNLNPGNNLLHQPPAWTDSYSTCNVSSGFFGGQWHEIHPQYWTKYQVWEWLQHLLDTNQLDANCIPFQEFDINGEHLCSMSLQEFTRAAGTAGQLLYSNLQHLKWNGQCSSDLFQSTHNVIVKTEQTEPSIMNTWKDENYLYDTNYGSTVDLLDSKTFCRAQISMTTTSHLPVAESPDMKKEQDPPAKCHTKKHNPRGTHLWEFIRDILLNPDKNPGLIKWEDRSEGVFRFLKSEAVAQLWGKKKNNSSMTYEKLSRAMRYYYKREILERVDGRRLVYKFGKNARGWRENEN
# Outline: as §1
# SPI1 = SPI1 (Homo sapiens, UniProt P17947 1-270); settings: protein: recombinant; tags: N-terminal GST; dsDNA, one strand shown
# Outline: as §1
# SPIB = SPIB (Homo sapiens, UniProt Q01892 1-262); settings: protein: recombinant; tags: N-terminal GST; dsDNA, one strand shown
# SPIB, sequence (Q01892 whole entry): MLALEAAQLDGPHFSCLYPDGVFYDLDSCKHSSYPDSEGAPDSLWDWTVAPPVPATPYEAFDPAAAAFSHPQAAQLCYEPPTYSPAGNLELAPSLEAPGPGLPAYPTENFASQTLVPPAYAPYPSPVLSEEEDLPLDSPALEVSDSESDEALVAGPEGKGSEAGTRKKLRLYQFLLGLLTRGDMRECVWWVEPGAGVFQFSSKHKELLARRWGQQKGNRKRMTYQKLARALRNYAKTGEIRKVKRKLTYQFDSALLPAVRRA
# Outline: as §1
# ELK3 = molecular target: T6, ELK3 (Homo sapiens, UniProt P41970 1-407); settings: protein: recombinant; tags: N-terminal GST; dsDNA, one strand shown
# T6 sequence: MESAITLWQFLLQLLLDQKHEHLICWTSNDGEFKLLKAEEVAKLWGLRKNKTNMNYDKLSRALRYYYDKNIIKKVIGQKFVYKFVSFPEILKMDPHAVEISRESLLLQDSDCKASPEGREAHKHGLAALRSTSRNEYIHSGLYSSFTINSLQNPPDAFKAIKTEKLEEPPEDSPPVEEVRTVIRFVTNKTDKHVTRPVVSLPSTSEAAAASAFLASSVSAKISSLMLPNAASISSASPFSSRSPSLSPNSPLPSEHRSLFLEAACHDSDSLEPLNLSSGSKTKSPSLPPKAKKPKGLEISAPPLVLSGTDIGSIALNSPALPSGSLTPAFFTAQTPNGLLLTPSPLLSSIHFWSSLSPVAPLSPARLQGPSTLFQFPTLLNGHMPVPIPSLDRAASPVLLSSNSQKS
# Outline: as §1
# FEV = molecular target: T7, FEV (Homo sapiens, UniProt Q99581 1-238); settings: protein: recombinant; tags: N-terminal GST; dsDNA, one strand shown
# T7 sequence: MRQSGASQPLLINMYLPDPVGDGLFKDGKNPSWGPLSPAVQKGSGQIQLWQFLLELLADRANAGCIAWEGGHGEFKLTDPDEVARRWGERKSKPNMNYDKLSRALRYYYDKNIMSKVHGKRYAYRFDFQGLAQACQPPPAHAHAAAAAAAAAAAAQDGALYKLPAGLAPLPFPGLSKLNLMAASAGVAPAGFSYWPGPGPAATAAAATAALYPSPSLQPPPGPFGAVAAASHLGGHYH
# Outline: as §1
# ETV5 = ETV5 (Homo sapiens, UniProt P41161 1-510); settings: protein: recombinant; tags: N-terminal GST; dsDNA, one strand shown
# ETV5, sequence (P41161 whole entry): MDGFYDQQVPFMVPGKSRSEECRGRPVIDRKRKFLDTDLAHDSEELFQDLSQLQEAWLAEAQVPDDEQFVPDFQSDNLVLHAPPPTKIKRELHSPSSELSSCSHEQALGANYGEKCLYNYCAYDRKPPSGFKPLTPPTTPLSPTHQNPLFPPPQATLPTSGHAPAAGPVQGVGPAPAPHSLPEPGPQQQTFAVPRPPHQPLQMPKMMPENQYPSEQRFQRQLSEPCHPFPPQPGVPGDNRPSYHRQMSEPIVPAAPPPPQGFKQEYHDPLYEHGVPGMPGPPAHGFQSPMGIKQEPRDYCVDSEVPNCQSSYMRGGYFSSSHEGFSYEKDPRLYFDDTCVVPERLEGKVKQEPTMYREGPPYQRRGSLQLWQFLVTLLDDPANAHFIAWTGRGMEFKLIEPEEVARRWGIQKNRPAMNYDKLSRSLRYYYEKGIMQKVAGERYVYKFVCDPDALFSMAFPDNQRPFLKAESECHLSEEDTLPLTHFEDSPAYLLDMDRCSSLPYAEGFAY
# Outline: as §1
# HSF1 = HSF1 (Homo sapiens, UniProt Q00613 1-529); settings: protein: recombinant; tags: N-terminal GST; chain copies: 3; dsDNA, one strand shown
# HSF1, sequence (Q00613 whole entry): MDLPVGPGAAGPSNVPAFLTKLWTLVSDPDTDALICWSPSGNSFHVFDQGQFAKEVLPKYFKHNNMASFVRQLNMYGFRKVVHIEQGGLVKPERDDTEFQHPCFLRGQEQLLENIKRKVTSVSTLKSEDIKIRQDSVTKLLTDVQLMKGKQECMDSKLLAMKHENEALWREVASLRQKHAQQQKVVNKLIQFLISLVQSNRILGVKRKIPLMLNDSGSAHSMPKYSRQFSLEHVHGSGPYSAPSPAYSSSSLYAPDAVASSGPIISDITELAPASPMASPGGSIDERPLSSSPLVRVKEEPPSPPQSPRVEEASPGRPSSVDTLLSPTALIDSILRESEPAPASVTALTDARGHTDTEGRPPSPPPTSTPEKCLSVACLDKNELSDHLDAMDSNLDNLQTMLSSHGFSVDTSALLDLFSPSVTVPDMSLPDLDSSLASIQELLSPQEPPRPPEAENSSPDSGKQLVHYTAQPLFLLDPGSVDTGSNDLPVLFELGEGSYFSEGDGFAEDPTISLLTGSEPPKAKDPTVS
# Outline: as §1
# SPIC = molecular target: T8, SPIC (Homo sapiens, UniProt Q8N5J4 1-248); settings: protein: recombinant; tags: N-terminal GST; dsDNA, one strand shown
# T8 sequence: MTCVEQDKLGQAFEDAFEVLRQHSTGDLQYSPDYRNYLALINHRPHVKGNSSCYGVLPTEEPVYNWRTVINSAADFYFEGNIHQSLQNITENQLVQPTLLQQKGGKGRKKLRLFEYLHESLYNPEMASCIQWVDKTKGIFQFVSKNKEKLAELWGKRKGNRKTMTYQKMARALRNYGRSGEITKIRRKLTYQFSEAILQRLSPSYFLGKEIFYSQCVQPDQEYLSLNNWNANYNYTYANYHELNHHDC
# Outline: as §1
# ELF4 = ELF4 (Homo sapiens, UniProt Q99607 1-663); settings: protein: recombinant; tags: N-terminal GST; dsDNA, one strand shown
# ELF4, sequence (Q99607 whole entry): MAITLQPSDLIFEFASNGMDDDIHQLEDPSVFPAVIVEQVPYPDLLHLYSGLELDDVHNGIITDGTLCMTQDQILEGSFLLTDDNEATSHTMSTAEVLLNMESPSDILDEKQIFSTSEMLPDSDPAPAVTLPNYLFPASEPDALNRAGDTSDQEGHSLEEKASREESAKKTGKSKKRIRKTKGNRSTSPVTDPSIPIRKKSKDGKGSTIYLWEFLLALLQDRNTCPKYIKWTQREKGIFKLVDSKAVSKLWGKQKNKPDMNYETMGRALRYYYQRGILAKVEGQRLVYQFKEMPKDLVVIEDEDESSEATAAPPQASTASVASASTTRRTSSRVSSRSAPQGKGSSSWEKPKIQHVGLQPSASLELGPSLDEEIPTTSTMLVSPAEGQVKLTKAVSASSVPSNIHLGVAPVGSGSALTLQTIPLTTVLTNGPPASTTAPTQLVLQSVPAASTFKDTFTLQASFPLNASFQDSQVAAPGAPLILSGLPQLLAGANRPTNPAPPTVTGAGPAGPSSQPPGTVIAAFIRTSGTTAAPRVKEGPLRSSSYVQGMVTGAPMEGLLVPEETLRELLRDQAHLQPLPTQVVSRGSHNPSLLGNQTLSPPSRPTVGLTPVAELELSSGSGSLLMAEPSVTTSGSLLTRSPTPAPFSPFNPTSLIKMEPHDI
# Outline: as §1
# ELK4 = molecular target: T9, ELK4 (Homo sapiens, UniProt P28324-2 1-405); settings: protein: recombinant; tags: N-terminal GST; dsDNA, one strand shown
# T9 sequence: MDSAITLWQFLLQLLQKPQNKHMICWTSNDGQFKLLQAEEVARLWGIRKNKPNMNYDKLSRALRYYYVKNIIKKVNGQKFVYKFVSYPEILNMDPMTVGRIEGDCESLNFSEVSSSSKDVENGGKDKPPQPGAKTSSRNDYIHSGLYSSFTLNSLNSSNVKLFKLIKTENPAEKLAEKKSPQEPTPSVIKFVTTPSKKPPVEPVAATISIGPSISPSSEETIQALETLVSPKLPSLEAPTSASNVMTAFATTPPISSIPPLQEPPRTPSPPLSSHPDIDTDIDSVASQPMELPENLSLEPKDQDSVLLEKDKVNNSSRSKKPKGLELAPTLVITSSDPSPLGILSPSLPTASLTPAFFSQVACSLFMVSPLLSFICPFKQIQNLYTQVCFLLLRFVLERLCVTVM
# Outline: as §1
# ETV2 = molecular target: T10, ETV2 (Homo sapiens, UniProt O00321 1-342); settings: protein: recombinant; tags: N-terminal GST; dsDNA, one strand shown
# T10 sequence: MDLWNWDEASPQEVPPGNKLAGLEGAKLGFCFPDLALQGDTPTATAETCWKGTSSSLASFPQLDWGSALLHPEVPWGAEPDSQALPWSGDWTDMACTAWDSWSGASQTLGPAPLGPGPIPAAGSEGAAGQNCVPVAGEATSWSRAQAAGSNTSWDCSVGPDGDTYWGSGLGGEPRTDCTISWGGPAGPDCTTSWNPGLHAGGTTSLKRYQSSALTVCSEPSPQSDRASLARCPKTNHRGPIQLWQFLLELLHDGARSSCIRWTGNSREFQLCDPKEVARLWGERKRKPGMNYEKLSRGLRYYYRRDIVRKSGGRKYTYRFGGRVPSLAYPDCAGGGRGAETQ
# Outline: as §1
# ELF3 = molecular target: T11, ELF3 (Homo sapiens, UniProt P78545 1-371); settings: protein: recombinant; tags: N-terminal GST; dsDNA, one strand shown
# T11 sequence: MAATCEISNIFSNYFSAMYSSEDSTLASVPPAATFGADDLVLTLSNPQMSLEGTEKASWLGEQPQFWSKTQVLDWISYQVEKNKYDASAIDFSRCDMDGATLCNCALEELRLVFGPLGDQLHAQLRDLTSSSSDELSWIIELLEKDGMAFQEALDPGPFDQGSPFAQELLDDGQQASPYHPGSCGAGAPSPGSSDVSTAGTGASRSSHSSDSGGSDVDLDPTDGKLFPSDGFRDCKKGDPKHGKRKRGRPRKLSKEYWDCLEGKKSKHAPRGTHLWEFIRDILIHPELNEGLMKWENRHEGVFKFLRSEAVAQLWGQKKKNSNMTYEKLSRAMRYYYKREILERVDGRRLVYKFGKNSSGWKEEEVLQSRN
# Outline: as §1
# CRX = CRX (Homo sapiens, UniProt O43186 1-299); settings: protein: recombinant; tags: N-terminal GST; dsDNA, one strand shown
# CRX, sequence (O43186 whole entry): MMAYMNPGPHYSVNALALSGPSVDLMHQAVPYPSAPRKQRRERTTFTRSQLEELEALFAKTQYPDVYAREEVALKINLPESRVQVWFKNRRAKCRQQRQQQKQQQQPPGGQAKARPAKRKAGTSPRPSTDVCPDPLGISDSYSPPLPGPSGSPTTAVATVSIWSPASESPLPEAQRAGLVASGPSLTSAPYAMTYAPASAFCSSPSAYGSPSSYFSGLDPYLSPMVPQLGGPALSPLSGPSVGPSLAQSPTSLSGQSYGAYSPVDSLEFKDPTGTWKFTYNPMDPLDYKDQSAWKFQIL
# Outline: as §1
# ETV1 = ETV1 (Homo sapiens, UniProt P50549 1-477); settings: protein: recombinant; tags: N-terminal GST; dsDNA, one strand shown
# ETV1, sequence (P50549 whole entry): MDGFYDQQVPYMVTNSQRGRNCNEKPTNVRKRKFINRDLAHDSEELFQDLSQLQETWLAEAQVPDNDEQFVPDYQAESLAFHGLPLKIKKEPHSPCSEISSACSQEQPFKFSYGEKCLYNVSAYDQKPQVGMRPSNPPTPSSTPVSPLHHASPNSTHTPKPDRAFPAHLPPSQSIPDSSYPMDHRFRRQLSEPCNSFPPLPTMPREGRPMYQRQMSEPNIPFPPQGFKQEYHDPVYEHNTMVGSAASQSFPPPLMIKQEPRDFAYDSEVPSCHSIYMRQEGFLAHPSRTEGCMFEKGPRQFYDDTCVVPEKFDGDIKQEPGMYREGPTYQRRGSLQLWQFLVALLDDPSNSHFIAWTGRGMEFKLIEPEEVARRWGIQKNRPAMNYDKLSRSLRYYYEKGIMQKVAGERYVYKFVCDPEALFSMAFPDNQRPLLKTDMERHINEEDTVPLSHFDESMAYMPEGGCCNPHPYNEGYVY
# Outline: as §1
sequence,measurement,setting,value
CGCTTC,binding signal,FLI1,"1.94 fold enrichment (6-mer frequency, TF over GST control)"
same,binding signal,ELK1,"2.2 fold enrichment (6-mer frequency, TF over GST control)"
same,binding signal,GABPA,"1.99 fold enrichment (6-mer frequency, TF over GST control)"
same,binding signal,ERG,"2.07 fold enrichment (6-mer frequency, TF over GST control)"
same,binding signal,ELF1,"2.04 fold enrichment (6-mer frequency, TF over GST control)"
same,binding signal,EHF,"2.16 fold enrichment (6-mer frequency, TF over GST control)"
same,binding signal,SPI1,"2 fold enrichment (6-mer frequency, TF over GST control)"
same,binding signal,SPIB,"2.05 fold enrichment (6-mer frequency, TF over GST control)"
same,binding signal,ELK3,"2.29 fold enrichment (6-mer frequency, TF over GST control)"
same,binding signal,FEV,"2.28 fold enrichment (6-mer frequency, TF over GST control)"
same,binding signal,ETV5,"2.34 fold enrichment (6-mer frequency, TF over GST control)"
same,binding signal,HSF1,"1.26 fold enrichment (6-mer frequency, TF over GST control)"
same,binding signal,SPIC,"1.77 fold enrichment (6-mer frequency, TF over GST control)"
same,binding signal,ELF4,"2.02 fold enrichment (6-mer frequency, TF over GST control)"
same,binding signal,ELK4,"1.77 fold enrichment (6-mer frequency, TF over GST control)"
same,binding signal,ETV2,"1.68 fold enrichment (6-mer frequency, TF over GST control)"
same,binding signal,ELF3,"1.93 fold enrichment (6-mer frequency, TF over GST control)"
same,binding signal,CRX,"1.05 fold enrichment (6-mer frequency, TF over GST control)"
same,binding signal,ETV1,"2.03 fold enrichment (6-mer frequency, TF over GST control)"
